PubChem BioAssay AID1053126 (Broad Institute, 2014)
Potency and affinity values are given separately. Calls of active or inactive are those of the source.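 Rule for the calls: active = cell killing with a fitted half-effect concentration at or below twice the top valid dose; inconclusive = flat curve with 30 to 70 percent drop, or poor fit; inactive = the rest.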

Assay: HEK293T cell cytotoxicity, dose response, cytotoxicity control, ATP luminescence, cherry-pick, set 6 (AID 1053126);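 note: 0% = neutral control wells and -100% = mitoxantrone 10 µM positive control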
Details: HEK293T viability, CellTiter-Glo ATP luminescence, 72 h; series mostly up to 26 µM; activity change, negative = cytotoxicity: at the top concentration

SMILES | activity change, negative = cytotoxicity
Cc1c2c(n3c(nc4ccccc43)c1C#N)N(CCN1CCOCC1)CC2 | -6.36% (inactive)
COc1ccccc1C(=O)c1cc2ccc(O)cc2oc1=O | -13.3% (inactive)
Cc1c(O)ccc2cc(S(=O)(=O)c3ccccc3)c(=O)oc12 | -10.9% (inactive)
CN(C)CCOCCOc1ccc(Cl)c2ccccc12 | -24.5% (inactive)
CCCCCCc1cc2cc(S(=O)(=O)c3ccc(F)cc3)c(=O)oc2cc1O | 48.1% [at 12 µM] (inactive)
Cc1ccc(NC(=O)Nc2ccnc(-c3cccnc3)n2)cc1 | -11.9% (inactive)
CC1CC(C)CN(CCCNC(=O)CCC(=O)N2CC(C)Oc3ccccc32)C1 (stereo not drawn) | 9.39% (inactive)
Cc1noc(C)c1-c1ccc(C(=O)NCCc2ccccc2)c2occc12 | -10.6% (inactive)
O=[N+]([O-])c1cccc(Nc2c3ccccc3nc3ccccc23)c1 | -22% (inactive)
CCOC(=O)c1c(C)n(C)c2ccc(OCC(O)CN3CCC(C)CC3)cc12 (stereo not drawn) | 12.2% (inactive)
O=c1oc2cc(O)ccc2cc1S(=O)(=O)c1ccccc1 | -5.95% (inactive)
O=C(NCc1nnnn1-c1ccc(Cl)cc1)C1CC(=O)N(c2ccc(F)cc2)C1 (stereo not drawn) | 19.6% (inactive)
CCOC(=O)c1cc2c(=O)n3cccc(C)c3nc2n(CC(C)C)c1=NC(=O)c1ccco1 | -0.128% (inactive)
Cc1ccc2c(c1)N(C(=O)CCC(=O)NCCCN1CCOCC1)CC(C)O2 (stereo not drawn) | -8.52% (inactive)
COc1ccc(CCN=C(N)NS(=O)(=O)c2ccc(F)cc2)cc1 | -15.2% (inactive)
Cc1ccc(-n2c(C)cc(/C=N/NC(=O)Cn3c4ccccc4c(=O)c4ccccc43)c2C)cc1 | 23.8% (inactive)
COc1ccccc1OCc1ccc(C(=O)N(C)c2ccccc2)o1 | 23.6% (inactive)
Cc1cccn2c(=O)c3cc(C(=O)NCCN4CCOCC4)c(=N)n(CCc4ccccc4)c3nc12 | -20.7% (inactive)
